The values that follow come from PubChem BioAssay.

Activity calls are given as the source filed them.

In experiment [1] the test system is Human papillomavirus type 1a protein E7 (residues 44-93). The experiment in a line: small molecules binding HPV E7 44-93 – biochemical, small-molecule microarray, residues 44-93, 635 nm fluorescence, primary screen (AID 1108).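 Note: E7 fragment applied at 1 µg/mL in TBST for 1 h at 4 C; score combines spot fluorescence with its signal to noise ratio.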 As to conditions: fluorescence 635 nm, higher = more signal.
Experiment [2] can be described thus: hepatitis C replication reporter changes, two-sided – Huh7 cells, luciferase reporter, HCV replication inhibitor project, primary screen (AID 1109).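 Note: huh7 hepatoma cells harbouring a luciferase neomycin HCV replicon reporter; luciferase luminescence as measure of HCV replicon replication; test concentration not given here.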 The conditions noted are these: Huh7 HCV replicon luciferase reporter, 48 h; higher = more signal.
For experiment [3], the target named is Left-right determination factor 2 (Homo sapiens) (UniProt O00292). The experiment in a line: small molecules binding LEFTY2 protein – biochemical, small-molecule microarray, 635 nm fluorescence scan, primary screen (AID 1110). As to conditions: higher = more signal.
The target of experiment [4] is Calmodulin-1 (Homo sapiens) (UniProt P0DP23). Nature of the experiment: small molecules binding calmodulin-1 with EGTA – biochemical, small-molecule microarray, Cy5-labelled CALM1, profiling panel (AID 1111).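 Note: labelled calmodulin applied in Tris saline Tween buffer holding calcium plus EGTA and DTT.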 The conditions noted are these: Cy5-CALM1 binding fluorescence, higher = more signal.
Experiment [5] has the same target. Nature of the experiment: small molecules binding Ca-loaded calmodulin-1 – biochemical, small-molecule microarray, Cy5-labelled CALM1, plus calcium, artefact control for SMM control-protein annotation, profiling panel (AID 1112).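 Note: score merges spot fluorescence with signal to noise from triplicate slides.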 As to conditions: Cy5-CALM1 binding fluorescence, higher = more signal.
A short description of experiment [6]: probe aWnt5a binding to arrayed compounds – biochemical, biotinylated probe, 635/667 nm fluorescence, primary screen (AID 1113).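 Note: score merges 667 nm fluorescence intensity with signal-to-noise per printed feature.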 As to conditions: small-molecule microarray, higher = more signal.
The nature of experiment [7]: probe aShh binding to arrayed compounds – biochemical, biotinylated probe, 635/667 nm fluorescence, primary screen (AID 1114).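 Note: probe is biotin-labelled aShh protein from a stem cell growth factor screen; measures binding of labelled protein to compounds printed on the slide; score merges feature fluorescence at 667 nm with signal-to-noise.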 The conditions noted are these: small-molecule microarray, higher = more signal.
Experiment [8] in a line: probe aNog binding to arrayed compounds – biochemical, biotinylated probe, 635/667 nm fluorescence, primary screen (AID 1115).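 Note: probe is biotinylated aNog protein used at 0.15 µg/mL for 1 h at 4 C; z-score combines 667 nm fluorescence of each spot with its signal to noise.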 As to conditions: small-molecule microarray, higher = more signal.
Experiment [9] addresses Torsin-1A-interacting protein 1 (Homo sapiens) (UniProt Q5JTV8). Nature of the experiment: compound microarray binding of lysate hLAP1 – cell lysate, small-molecule microarray, COS7 lysate, 635/667 nm fluorescence, primary screen (AID 1116). The conditions noted are these: 635 nm fluorescence, higher = more signal.
The target in experiment [10] is Alpha-bungarotoxin (Bungarus multicinctus) (UniProt P60615). Nature of the experiment: compounds binding labelled alpha-BTX control protein – biochemical, small-molecule microarray, Alexa647 label, 635/667 nm fluorescence, artefact control for SMM control protein annotation, profiling panel (AID 1117). As to conditions: alpha-BTX-A647 binding fluorescence, higher = more signal.

A further experiment deals with Albumin (Bos taurus) (UniProt P02769). Nature of the experiment: compounds binding labelled BSA control protein – biochemical, small-molecule microarray, Alexa647 label, 635/667 nm fluorescence, artefact control for SMM control protein annotation, profiling panel (AID 1118).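 Note: score merges 667 nm emission intensity and signal-to-noise per printed compound spot.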 The conditions noted are these: BSA-A647 binding, fluorescence 635 nm, higher = more signal.
The nature of experiment [11]: probe aXIP binding to arrayed compounds – biochemical, NeuroSMM set, 635/667 nm fluorescence, primary screen (AID 1119).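 Note: probe is the protein aXip251-270 applied at 1 µg/mL to compound-printed slides; binding of probe to printed compounds measured as 667 nm fluorescence plus signal to noise.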 The conditions noted are these: small-molecule microarray, higher = more signal, called active from +8 up or from −8 down.
A short description of experiment [12]: probe aNOTCH3 binding on compound microarray – biochemical, small-molecule microarray, 635/667 nm fluorescence, primary screen (AID 1120).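 Note: probe is a biotin-tagged antibody raised against NOTCH3 rather than NOTCH3 protein; score merges spot fluorescence near 667 nm with spot signal to noise.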 The conditions noted are these: higher = more signal.
The nature of experiment [13]: probe aNOTCH2 binding on compound microarray – biochemical, small-molecule microarray, 635/667 nm fluorescence, primary screen (AID 1121).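 Note: score merges feature fluorescence read at 667 nm with its signal to noise.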 The conditions noted are these: higher = more signal.
Experiment [14] has as its target Carbonic anhydrase 2 (Homo sapiens) (UniProt P00918). Nature of the experiment: compounds binding carbonic anhydrase 2 – biochemical, small-molecule microarray, Alexa647-labelled CAII, profiling panel (AID 1122). As to conditions: CAII-A647 binding fluorescence, higher = more signal.
Experiment [15] is described as follows: COS7 lysate on small-molecule microarray, probe aHis, 635 nm (AID 1123).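 Note: z-score combines 667nm fluorescence intensity with signal-to-noise per printed compound spot.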 As to conditions: COS7 cell lysate, fluorescence, higher = more signal.
A short description of experiment [16]: probe aLAP1 signal on lysate-treated microarray – cell lysate, small-molecule microarray, COS7 lysate, primary screen (AID 1124).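 Note: lysate comes from COS7 cells expressing LAP1 and is applied at 0.3 µg/mL; score merges spot fluorescence near 667 nm with signal-to-noise over triplicate slides.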 As to conditions: probe aLAP1, fluorescence, higher = more signal.
In the next experiment the test system is Sam68 (KHDRBS1). The experiment in a line: compounds binding KHDRBS1 protein – biochemical, small-molecule microarray, 635 nm fluorescence, primary screen (AID 1125).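 Note: score merges 667 nm channel intensity with signal to noise over triplicate slides.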 The conditions noted are these: higher = more signal.
Experiment [17] relates to Chordin-like protein 2 (CHRDL2). The experiment in a line: compounds binding chordin-like 2 – biochemical, small-molecule microarray, 635 nm fluorescence, primary screen (AID 1126).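 Note: printed compound slides probed with Chrdl2 protein at 4 µg/mL for 1 h at 4 C; score merges 667 nm emission intensity with signal to noise over three replicate slides.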 The conditions noted are these: fluorescence 635 nm, higher = more signal.
Experiment [18] has as its target Concanavalin-A (Canavalia ensiformis) (UniProt P02866). Nature of the experiment: compounds binding concanavalin A lectin – biochemical, small-molecule microarray, Alexa647 label, 635 nm, artefact control for SMM control protein annotation, primary screen (AID 1127).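 Note: z combines 667 nm emission intensity with signal-to-noise across three replicate slides.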 The conditions noted are these: ConA-A647 binding fluorescence, higher = more signal.

Chain of Torsin-1A-interacting protein 1 (Homo sapiens) (Q5JTV8 whole entry, looked up): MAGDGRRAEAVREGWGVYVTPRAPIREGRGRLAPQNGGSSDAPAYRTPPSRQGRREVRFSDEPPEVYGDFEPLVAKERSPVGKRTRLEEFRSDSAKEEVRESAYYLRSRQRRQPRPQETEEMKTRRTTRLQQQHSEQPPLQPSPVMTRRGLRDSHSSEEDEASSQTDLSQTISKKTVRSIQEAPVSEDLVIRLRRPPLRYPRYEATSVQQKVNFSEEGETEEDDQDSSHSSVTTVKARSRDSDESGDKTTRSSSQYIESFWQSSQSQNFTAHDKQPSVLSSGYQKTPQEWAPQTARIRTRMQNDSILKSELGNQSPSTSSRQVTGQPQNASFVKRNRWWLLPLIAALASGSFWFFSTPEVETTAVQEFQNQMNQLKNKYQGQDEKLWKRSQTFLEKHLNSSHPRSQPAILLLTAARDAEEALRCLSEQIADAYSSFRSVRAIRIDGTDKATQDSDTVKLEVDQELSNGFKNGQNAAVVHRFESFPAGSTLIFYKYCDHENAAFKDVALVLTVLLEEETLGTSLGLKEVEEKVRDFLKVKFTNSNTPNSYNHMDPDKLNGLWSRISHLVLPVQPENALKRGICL
Chain of Albumin (Bos taurus) (P02769 whole entry, looked up): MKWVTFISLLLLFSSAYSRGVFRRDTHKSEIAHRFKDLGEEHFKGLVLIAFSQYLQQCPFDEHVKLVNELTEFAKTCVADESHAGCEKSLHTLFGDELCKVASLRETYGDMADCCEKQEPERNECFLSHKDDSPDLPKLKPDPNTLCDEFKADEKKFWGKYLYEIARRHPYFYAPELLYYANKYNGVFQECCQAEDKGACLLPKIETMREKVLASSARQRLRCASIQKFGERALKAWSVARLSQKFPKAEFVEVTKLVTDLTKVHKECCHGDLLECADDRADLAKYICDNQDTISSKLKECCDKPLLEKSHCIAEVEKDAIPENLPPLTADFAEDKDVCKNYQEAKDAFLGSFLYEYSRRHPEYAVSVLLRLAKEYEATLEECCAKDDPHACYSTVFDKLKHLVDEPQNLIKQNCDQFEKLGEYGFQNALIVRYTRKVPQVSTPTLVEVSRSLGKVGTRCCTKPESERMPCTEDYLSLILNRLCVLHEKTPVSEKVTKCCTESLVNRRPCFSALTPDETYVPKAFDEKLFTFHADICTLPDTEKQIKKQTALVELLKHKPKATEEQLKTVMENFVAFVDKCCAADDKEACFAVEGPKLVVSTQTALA
Chain of Concanavalin-A (Canavalia ensiformis) (P02866 whole entry, looked up): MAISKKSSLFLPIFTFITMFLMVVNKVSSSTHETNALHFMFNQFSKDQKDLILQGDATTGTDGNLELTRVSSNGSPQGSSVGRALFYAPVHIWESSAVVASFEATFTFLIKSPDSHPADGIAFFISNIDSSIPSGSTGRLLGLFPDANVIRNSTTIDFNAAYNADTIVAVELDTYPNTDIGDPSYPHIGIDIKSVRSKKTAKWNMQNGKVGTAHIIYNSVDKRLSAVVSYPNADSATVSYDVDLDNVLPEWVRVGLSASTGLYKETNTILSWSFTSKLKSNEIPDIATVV
Chain of Alpha-bungarotoxin (Bungarus multicinctus) (P60615 whole entry, looked up): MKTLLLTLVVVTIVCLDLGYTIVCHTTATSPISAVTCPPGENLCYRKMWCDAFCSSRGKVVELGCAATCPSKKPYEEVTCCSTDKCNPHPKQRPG
Chain of Left-right determination factor 2 (Homo sapiens) (O00292 whole entry, looked up): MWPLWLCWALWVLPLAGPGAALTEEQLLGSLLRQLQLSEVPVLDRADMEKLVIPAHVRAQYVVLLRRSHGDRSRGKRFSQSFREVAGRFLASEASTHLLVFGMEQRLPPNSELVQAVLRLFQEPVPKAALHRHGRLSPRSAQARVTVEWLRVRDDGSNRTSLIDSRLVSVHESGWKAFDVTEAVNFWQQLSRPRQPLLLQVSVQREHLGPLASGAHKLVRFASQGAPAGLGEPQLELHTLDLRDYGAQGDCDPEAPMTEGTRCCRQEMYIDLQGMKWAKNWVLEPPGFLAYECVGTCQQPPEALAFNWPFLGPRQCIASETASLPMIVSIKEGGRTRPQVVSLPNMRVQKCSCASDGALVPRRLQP

Regarding `C=CCC(OC(C)=O)[C@@H]1[C@@H](N(Cc2cccc3ccccc23)C(=O)c2cccc3ccccc23)c2cc(OCCCO)ccc2N1C(=O)Cc1ccc2ccccc2c1` (stereo not given in full), the composite z-score in experiment [1] was 0.281; in experiment [3], -0.277; in experiment [4], -0.603; in [5] it was -0.177; in experiment [6], -0.0685; in experiment [7], -0.138. In addition, the composite z-score is 0.255 in [8]; 0.0057 in experiment [9]; -0.424 in experiment [10]; -0.351 with Albumin (Bos taurus); -0.128 in [12]; -0.147 in experiment [13]. Also, the composite z-score in [14] was -0.272; in experiment [15], -0.331; in experiment [16], -0.397; with Sam68 (KHDRBS1), -0.0418; in experiment [17], 0.295; in [18], -0.508. The compound also had a z-score in experiment [2] of 0.108. Moreover, in experiment [11], the composite Z-score is -0.745 (inactive).
In the case of `CO[C@H]1O[C@H](CO)[C@@H](OC(=O)Nc2ccc(C(F)(F)F)cc2)[C@H](OC(=O)Nc2ccccc2-c2ccccc2)[C@@H]1OC(=O)Nc1ccccc1-c1ccccc1`, the composite z-score in [1] worked out at 1.3; in experiment [3], 0.523; in experiment [4], 2.2; in [5], 0.383; in [6], 0.0181; in experiment [7], 0.199. Further, the composite z-score was 0.977 in [8]; 1.47 in experiment [9]; 2.18 in experiment [10]; 0.816 with Albumin (Bos taurus); 0.387 in experiment [12]; -0.0496 in experiment [13]. In addition, the composite z-score in experiment [14] turned out to be 0.647; in experiment [15], 2.21; in [16], 0.818; in the experiment on Sam68 (KHDRBS1) it was 1.29; in experiment [17], 0.102; in experiment [18] it was 1.15. The compound also had a z-score in experiment [2] of -2.79. Further, the composite Z-score in [11] was 0.0336 (inactive).
In the case of `COC(=O)[C@@]1(Cc2ccccc2)[C@@H]2[C@@H](CC(=O)[C@H]2CC(=O)C(=O)N(C)C)CN1C(=O)c1ccccc1`, the composite z-score in experiment [1] was 0.426; in experiment [3], -0.116; in experiment [4], 0.518; in experiment [5] it was 0.599; in experiment [6], 0.0078; in experiment [7], -0.0322. In addition, the composite z-score is 0.859 in [8]; 1.38 in [9]; 0.43 in experiment [10]; 0.579 in the experiment with Albumin (Bos taurus); -0.0288 in experiment [12]; -0.0928 in experiment [13]. The composite z-score in [14] was 0.838; in [15], 2.87; in [16], 0.712; with Sam68 (KHDRBS1), -0.125; in experiment [17], -0.641; in experiment [18] it was 0.596. In addition, the z-score in experiment [2] was -0.96. Further, the composite Z-score in [11] was -0.077 (inactive).
In the case of `C#CCN(C/C=C/c1ccccc1)[C@H](CO[Si](C)(C)C(C)(C)C)c1ccccc1`, the composite z-score in experiment [1] is -0.115; in experiment [3], 0.301; in [4], -0.488; in experiment [5] it was -1.03; in [6], -0.0403; in experiment [7], -0.0553. Also, the composite z-score was -0.565 in [8]; -0.221 in [9]; -0.482 in experiment [10]; 0.491 in the experiment with Albumin (Bos taurus); -0.125 in [12]; -0.229 in experiment [13]. In addition, the composite z-score in [14] is -0.33; in experiment [15], -0.0873; in [16], 0.0021; in the experiment with Sam68 (KHDRBS1), 0.102; in experiment [17], -0.167; in [18], -0.111. Besides, in [2], the z-score is -2.36. For the same compound, the composite Z-score in experiment [11] was -0.12 (inactive).
As to `CC(c1ccccc1)C(O)C1C=CC2C(=O)N(c3ccccc3)C(=O)C2N1Nc1ccc(C#N)cc1` (stereo not given), the composite z-score in [1] is 1.41; in [3], 0.8; in experiment [4], 1.52; in experiment [5], 0.253; in experiment [6] it was 0.216; in experiment [7] it was 0.156. The composite z-score in experiment [8] was 1.45; in experiment [9] it was 1.8; in experiment [10], 1.39; with Albumin (Bos taurus), 0.976; in experiment [12] it was 0.609; in experiment [13], -0.0062. Further, the composite z-score in [14] is 0.6; in experiment [15], 3.28; in experiment [16], 0.359; in the experiment on Sam68 (KHDRBS1), 1.34; in experiment [17] it was -0.34; in experiment [18], 1.15. The z-score in experiment [2] was -0.354. The composite Z-score in experiment [11] was -0.105 (inactive).
